# Several values for one entry are separate records, joined by “and”; a condition that tells them apart may be missing. Equal values may be shown once. Some structures have more than one record in an assay (separate samples or runs), and their calls can disagree. Activity calls are given as the source filed them. The calls were made as follows: active = hit-call score of the fitted dose curve at least 0.9, where 1 is the maximum; inactive = score below 0.9.
# Experiment: ATG_NRF2_ARE_CIS: Attagene CIS-FACTORIAL HepG2 Assay for human Nuclear Factor Erythroid 2 Related Factor 2 (NFR2) response to Antioxidant Response Elements (ARE) (AID 2282992)
# Conditions: HepG2 Attagene ARE/NRF2 reporter, transcription factor activity; actives raise or lower the signal
# Method: ATG_CIS is a cell-based, multiplexed-readout assay that uses HepG2, a human liver cell line, with measurements taken at 24 hours after chemical dosing in a 24-well plate.ATG_NRF2_ARE_CIS is one of 52 assay component(s) measured or calculated from the ATG_CIS assay. It is designed to make measurements of mRNA induction, a form of inducible reporter, as detected with fluorescence intensity signals by Reverse transcription polymerase chain reaction (RT-PCR) and Capillary electrophoresis technology.Data from the assay component ATG_NRF2_ARE_CIS was analyzed into 1 assay endpoint. This assay endpoint, ATG_NRF2_ARE_CIS, was analyzed with bidirectional fitting relative to DMSO as the negative control and baseline of activity. Using a type of inducible reporter, measures of mRNA for gain or loss-of-signal activity can be used to understand the reporter gene at the transcription factor-level as they relate to the gene NFE2L2. Furthermore, this assay endpoint can be referred to as a primary readout, because this assay has produced multiple assay endpoints where this one serves a reporter gene function. To generalize the intended target to other relatable targets, this assay endpoint is annotated to the dna binding intended target family, where the subfamily is basic leucine zipper.
# Human liver HepG2 cells are transiently transfected with multiple reporter transcription units (MRTUs) in 6-well plates using FuGene 6 reagent (Roche; 3 ml FuGene/1 mg DNA). The MRTU constructs are regulated by a cis-regulating element (promoter). […] A major difference between the CIS and TRANS system is that in CIS activities of endogenous TFs are measured, whereas the TRANS assay evaluates changes in activities of exogenous, chimeric NR-Gal4 proteins. […] At the end of 24 hour incubation, total RNA was isolated using TriZol reagent (Invitrogen). The isolated RNA is then reverse-transcribed using oligo(dT) primer and Mo-MLV reverse transcriptase (Invitrogen) with DNAse I (Ambion) treatment for 30 min. The one-tenth of the produced cDNA was amplified by PCR using Taq DNA polymerase (Invitrogen) and two reporter sequence-specific primers. The PCR products were fluorescently labeled by primer extension with 6-arboxyfluorescein (6-FAM) 5'-labeled reporter sequence-specific primer (2 min at 95 C, 20 s at 68 C and 10 min at 72 C) and these products were digested with 5U of HpaI (New England Biolabs) for 2h at 37 C. The fragments were purified using Qiaquick PCR columns (Qiagen), analyzed on an ABI 3130xL genetic analyzer (Applied Biosystems) with peak positions identified by using a set of X-rhodamine (ROX)-labeled MapMarker1000 molecular weight standards (BioVentures). The raw capillary electrophoresis data was processed using Attagraph software (Attagene).
Structure (SMILES),outcome,AC50
COc1ccc(C=O)cc1,inactive,
O=C(NCO)NCO,inactive,
Cl/C=C/Cl,inactive,
COP(=S)(OC)Oc1ccc(S(=O)(=O)N(C)C)cc1,,35.2 µM (active)
O=CC=O,inactive,
C[C@]12CC[C@H](O)CC1=CC[C@@H]1[C@@H]2CC[C@]2(C)C(=O)CC[C@@H]12,inactive,
O=C(O)C(F)(F)C(F)(F)C(F)(F)C(F)(F)C(F)(F)C(F)(F)C(F)(F)C(F)(F)C(F)(F)C(F)(F)F,inactive,7.52 µM (active)
NC(=O)O,inactive,
Cn1sc(Cl)cc1=O,,135 µM (active)
O=C(Cl)c1ccc(Cl)cc1,inactive,
COC(=O)Cc1ccccc1,inactive,
ClC1=C(Cl)[C@]2(Cl)[C@@H]3[C@@H](Cl)[C@@H](Cl)C[C@@H]3[C@@]1(Cl)C2(Cl)Cl,inactive,
Oc1c(I)cc(I)cc1I,inactive,
CN(CCCC(=O)c1cccnc1)N=O,inactive,
CCOP(=S)(OCC)SCCS(=O)(=O)CC,,19 µM (active)
O=C(O)C(F)(F)C(F)(F)C(F)(F)C(F)(F)C(F)(F)C(F)(F)F,inactive,212 µM (active) and 219 µM (active)
CC(C)C1CCC(Cc2ccc(Cl)cc2)C1(O)Cn1cncn1 (stereo not given),,13.2 µM (active)
COP(=O)(OC)OC,inactive,
O=[N+]([O-])c1c(Cl)c(Cl)cc(Cl)c1Cl,,57.3 µM (active)

Structure (SMILES),outcome,AC50
CC(C)(OO)c1ccccc1,inactive,
C[C@@H](Oc1ccc(Cl)cc1Cl)C(=O)O,inactive,
COc1cc(OC)nc(NC(=O)NS(=O)(=O)c2ncccc2C(=O)N(C)C)n1,inactive,
O=P(O)(O)CN(CP(=O)(O)O)CP(=O)(O)O,inactive,
O=C(CCl)CCl,,8.44 µM (active)
O=C/C=C/c1ccccc1,,30.8 µM (active)
CC(=[OH+])/C=C(/C)[O-].CC(=[OH+])/C=C(/C)[O-].CC(=[OH+])/C=C(/C)[O-].[Fe],,16.9 µM (active)
ClC1(Cl)C2(Cl)C3(Cl)C4(Cl)C(Cl)(Cl)C5(Cl)C3(Cl)C1(Cl)C5(Cl)C24Cl (stereo not given),inactive,
CCCCP(CCCC)CCCC,inactive,
Clc1nc(Cl)nc(Cl)n1,inactive,
CC(C)OC(=O)Nc1ccccc1,inactive,
Nc1ccc(-c2ccc(N)c(Cl)c2)cc1Cl,,2.66 µM (active)
Clc1ccc(C2(Cn3cncn3)CC(Br)CO2)c(Cl)c1 (stereo not given),,26.9 µM (active)
Nc1ccc(N=Nc2ccc(-c3ccc(N=Nc4c(S(=O)(=O)O)cc5cc(S(=O)(=O)O)c(N=Nc6ccccc6)c(O)c5c4N)cc3)cc2)c(N)c1,inactive,
NC(=S)Nc1ccccc1,inactive,
Cc1ccc(N)cc1Cl,inactive,
c1cc[c]([Hg][c]2ccccc2)cc1,inactive,
ClCCBr,inactive,
COc1ccc(C=O)cc1OC,inactive,

# Source: PubChem BioAssay (EPA / NIEHS)
